The text below walks through data of ChEMBL document CHEMBL1961873, “Compounds: GSK PKIS; Assays: Nanosyn kinase panel” (2012).

The target in experiment [1] is Leukocyte tyrosine kinase receptor (Homo sapiens) (UniProt P29376). The following applies: at 1 µM.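 Also: each value is the mean inhibition of LTK.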
The target in experiment [2] is Tyrosine-protein kinase Lyn (Homo sapiens) (UniProt P07948). As to conditions: at 0.1 µM.
Experiment [3] shares this target. As to conditions: at 1 µM.
Experiment [4] shares this target. The following applies: at 0.1 µM. The source holds these as a separate data set.
Experiment [5] shares this target. As to conditions: at 1 µM. This is another data set of the same source.
Experiment [6] deals with T1, Tyrosine-protein kinase Mer (Homo sapiens) (UniProt Q12866).
T1 sequence (whole entry): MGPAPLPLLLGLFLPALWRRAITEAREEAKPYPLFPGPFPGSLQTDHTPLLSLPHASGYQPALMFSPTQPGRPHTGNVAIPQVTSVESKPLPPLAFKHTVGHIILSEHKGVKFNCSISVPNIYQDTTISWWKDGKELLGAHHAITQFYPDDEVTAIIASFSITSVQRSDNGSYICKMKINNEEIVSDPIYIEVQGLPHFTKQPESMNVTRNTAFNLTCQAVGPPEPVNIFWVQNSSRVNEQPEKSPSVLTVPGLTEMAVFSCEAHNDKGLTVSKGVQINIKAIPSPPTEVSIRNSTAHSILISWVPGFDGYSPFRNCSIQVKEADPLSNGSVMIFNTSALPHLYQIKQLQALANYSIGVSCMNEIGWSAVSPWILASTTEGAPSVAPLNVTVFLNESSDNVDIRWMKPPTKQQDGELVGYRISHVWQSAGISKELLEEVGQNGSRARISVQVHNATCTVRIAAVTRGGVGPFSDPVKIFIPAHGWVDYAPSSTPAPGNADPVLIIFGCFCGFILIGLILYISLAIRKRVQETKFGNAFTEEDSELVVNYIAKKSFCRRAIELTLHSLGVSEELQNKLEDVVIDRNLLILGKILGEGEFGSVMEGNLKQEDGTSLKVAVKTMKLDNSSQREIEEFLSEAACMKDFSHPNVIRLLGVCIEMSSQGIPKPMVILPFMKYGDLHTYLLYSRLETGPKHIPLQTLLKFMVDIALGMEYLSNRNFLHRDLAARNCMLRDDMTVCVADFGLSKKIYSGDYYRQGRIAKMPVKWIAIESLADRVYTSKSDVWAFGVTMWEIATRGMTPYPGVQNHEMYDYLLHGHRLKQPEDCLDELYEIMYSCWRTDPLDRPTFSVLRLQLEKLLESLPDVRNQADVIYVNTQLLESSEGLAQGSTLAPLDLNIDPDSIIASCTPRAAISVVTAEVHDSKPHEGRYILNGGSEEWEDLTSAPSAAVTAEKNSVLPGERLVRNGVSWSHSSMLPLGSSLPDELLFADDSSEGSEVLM
The following applies: at 0.1 µM.

For experiment [7], the target named is T1, Tyrosine-protein kinase Mer (Homo sapiens). The following applies: at 1 µM.
Experiment [8] has as its target Hepatocyte growth factor receptor (Homo sapiens) (UniProt P08581). The following applies: at 0.1 µM.
For experiment [9] the target is unchanged. As to conditions: at 1 µM.
For experiment [10], the target named is T2, Muscle, skeletal receptor tyrosine-protein kinase (Homo sapiens) (UniProt O15146).
T2 sequence (whole entry): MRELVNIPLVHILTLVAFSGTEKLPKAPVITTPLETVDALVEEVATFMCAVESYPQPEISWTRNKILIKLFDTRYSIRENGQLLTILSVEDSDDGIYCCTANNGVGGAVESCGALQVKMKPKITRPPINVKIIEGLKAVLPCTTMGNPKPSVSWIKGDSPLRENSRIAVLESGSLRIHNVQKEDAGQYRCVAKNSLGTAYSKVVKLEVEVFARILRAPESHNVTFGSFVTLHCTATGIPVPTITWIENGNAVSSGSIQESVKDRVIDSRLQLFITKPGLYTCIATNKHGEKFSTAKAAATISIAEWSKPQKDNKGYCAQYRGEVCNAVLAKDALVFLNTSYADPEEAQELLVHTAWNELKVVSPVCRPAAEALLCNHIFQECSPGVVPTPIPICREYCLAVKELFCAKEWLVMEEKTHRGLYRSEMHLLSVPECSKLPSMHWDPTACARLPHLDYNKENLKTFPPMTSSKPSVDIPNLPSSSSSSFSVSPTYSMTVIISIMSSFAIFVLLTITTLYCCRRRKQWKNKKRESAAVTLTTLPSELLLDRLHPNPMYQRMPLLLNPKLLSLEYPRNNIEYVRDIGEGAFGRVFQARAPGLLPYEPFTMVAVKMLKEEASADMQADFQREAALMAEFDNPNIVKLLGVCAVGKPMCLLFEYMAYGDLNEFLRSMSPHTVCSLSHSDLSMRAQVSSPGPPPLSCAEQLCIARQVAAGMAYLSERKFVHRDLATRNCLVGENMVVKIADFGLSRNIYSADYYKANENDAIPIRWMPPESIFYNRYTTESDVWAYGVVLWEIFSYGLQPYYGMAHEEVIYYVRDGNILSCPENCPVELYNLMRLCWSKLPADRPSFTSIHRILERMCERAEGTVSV
As to conditions: at 0.1 µM.

Experiment [11] concerns the target T2, Muscle, skeletal receptor tyrosine-protein kinase (Homo sapiens). The following applies: at 1 µM.
Experiment [12] has as its target Platelet-derived growth factor receptor alpha (Homo sapiens) (UniProt P16234). The following applies: at 0.1 µM.
The target is the same in experiment [13]. As to conditions: at 1 µM.
In experiment [14] the test system is Platelet-derived growth factor receptor alpha (Homo sapiens), P16234 [D842V]. The following applies: at 0.1 µM.
Sequence of Platelet-derived growth factor receptor alpha (Homo sapiens), P16234 [D842V] (P16234 whole entry D842V): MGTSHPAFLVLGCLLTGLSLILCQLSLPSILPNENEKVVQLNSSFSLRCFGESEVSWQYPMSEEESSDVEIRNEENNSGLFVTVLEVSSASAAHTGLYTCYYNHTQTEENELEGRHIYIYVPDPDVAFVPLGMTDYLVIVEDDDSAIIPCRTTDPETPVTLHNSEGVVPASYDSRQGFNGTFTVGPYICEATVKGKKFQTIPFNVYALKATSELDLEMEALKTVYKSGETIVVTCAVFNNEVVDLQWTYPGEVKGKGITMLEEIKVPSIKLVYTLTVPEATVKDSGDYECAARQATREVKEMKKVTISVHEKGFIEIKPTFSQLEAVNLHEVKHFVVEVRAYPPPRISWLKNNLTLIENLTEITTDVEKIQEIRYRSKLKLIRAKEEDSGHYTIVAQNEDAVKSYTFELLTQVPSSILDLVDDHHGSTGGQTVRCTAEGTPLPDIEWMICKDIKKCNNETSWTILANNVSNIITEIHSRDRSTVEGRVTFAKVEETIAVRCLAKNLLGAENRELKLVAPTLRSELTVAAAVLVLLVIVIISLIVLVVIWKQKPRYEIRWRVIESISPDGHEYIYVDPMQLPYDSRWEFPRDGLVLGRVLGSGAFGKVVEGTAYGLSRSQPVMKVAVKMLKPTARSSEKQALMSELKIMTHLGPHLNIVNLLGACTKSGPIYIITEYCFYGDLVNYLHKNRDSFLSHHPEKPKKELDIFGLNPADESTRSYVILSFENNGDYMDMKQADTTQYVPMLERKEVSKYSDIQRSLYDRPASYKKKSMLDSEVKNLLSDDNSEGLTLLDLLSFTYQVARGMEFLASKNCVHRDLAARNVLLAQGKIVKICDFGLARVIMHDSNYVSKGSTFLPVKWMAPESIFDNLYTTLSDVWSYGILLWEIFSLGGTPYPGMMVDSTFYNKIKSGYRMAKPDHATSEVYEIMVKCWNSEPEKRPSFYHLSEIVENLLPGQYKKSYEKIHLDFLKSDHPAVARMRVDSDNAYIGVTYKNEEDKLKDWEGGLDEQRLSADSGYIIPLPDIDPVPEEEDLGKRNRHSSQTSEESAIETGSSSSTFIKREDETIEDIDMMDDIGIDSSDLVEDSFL
Experiment [15] has the same test system. As to conditions: at 1 µM.
Experiment [16] deals with Platelet-derived growth factor receptor alpha (Homo sapiens), P16234 [T674I]. As to conditions: at 0.1 µM.
Sequence of Platelet-derived growth factor receptor alpha (Homo sapiens), P16234 [T674I] (P16234 whole entry T674I): as the sequence (P16234 whole entry D842V) above, with T674I, V842D counted along it
Experiment [17] shares this test system. As to conditions: at 1 µM.
For experiment [18], the system named is Platelet-derived growth factor receptor alpha (Homo sapiens), P16234 [V561D]. The following applies: at 0.1 µM.
Experiment [19] shares this test system. As to conditions: at 1 µM.
Experiment [20] has as its target Platelet-derived growth factor receptor beta (Homo sapiens) (UniProt P09619). The following applies: at 0.1 µM.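 Also: reported value is the mean percent inhibition of the kinase.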

Sequence of Tyrosine-protein kinase Lyn (Homo sapiens) (P07948 2-512 limits assumed): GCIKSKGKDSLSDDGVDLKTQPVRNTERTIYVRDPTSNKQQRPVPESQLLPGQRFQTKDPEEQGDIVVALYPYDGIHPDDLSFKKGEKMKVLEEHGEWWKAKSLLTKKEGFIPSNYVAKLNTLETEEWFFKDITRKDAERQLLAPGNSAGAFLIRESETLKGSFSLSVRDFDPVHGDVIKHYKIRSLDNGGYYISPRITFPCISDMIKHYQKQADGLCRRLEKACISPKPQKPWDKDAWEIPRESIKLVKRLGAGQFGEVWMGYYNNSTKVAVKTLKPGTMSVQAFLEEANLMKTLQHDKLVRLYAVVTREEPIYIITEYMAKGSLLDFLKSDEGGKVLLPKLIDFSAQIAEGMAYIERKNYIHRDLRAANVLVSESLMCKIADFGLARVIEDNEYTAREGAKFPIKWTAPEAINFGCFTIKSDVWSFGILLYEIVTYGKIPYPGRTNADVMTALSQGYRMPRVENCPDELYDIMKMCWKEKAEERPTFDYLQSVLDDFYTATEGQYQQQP
Sequence of Platelet-derived growth factor receptor beta (Homo sapiens) (P09619 whole entry): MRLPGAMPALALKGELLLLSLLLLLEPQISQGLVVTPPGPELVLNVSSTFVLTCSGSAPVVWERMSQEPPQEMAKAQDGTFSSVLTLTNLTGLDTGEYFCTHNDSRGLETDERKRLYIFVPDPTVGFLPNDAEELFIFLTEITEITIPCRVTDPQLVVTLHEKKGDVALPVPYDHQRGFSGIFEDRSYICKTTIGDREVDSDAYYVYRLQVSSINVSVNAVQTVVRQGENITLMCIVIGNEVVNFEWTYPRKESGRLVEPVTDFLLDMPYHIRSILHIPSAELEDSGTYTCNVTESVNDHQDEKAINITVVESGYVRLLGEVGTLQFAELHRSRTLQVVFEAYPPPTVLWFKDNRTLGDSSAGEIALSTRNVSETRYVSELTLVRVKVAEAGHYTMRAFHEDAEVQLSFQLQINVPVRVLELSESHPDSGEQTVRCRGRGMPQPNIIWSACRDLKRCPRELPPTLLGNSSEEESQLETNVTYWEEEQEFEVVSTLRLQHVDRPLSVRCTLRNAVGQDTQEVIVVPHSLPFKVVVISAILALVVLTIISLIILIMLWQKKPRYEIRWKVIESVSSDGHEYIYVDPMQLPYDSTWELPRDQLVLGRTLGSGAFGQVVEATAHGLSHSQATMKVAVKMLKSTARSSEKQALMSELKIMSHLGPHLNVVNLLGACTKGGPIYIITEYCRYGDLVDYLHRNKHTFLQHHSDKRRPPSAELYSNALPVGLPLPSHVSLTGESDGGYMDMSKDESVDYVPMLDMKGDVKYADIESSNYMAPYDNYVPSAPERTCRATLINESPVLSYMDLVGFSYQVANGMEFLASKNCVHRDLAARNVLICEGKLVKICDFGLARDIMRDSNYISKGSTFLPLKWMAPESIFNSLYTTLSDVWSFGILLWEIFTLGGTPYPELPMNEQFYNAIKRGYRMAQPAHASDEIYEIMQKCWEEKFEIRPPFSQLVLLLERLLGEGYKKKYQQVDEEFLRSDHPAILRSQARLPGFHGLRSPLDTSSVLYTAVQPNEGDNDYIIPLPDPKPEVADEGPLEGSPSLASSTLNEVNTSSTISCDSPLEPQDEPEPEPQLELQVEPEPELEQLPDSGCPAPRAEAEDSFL
Sequence of Platelet-derived growth factor receptor alpha (Homo sapiens) (P16234 whole entry): as the sequence (P16234 whole entry D842V) above, with V842D counted along it

Regarding `Cn1c(-c2nonc2N)nc2cnccc21`, the inhibition (commonly the drop in the measured response relative to a control, in per cent) was 4.18% in experiment [1]; 4.05% in experiment [2]; 2.29% in [3]; 2.97% in experiment [4]; 1.52% in [5]; 1.12% in experiment [6]. For the same molecule, the inhibition in experiment [7] amounted to 3.84%; in experiment [8], 3.78%; in experiment [9] it was 3.65%; in [10], 2.14%; in experiment [11] it was 5.28%; in experiment [12], 2.63%. In addition, the inhibition was 7.48% in [13]; 2.81% in experiment [14]; 4.99% in experiment [15]; 4.72% in [16]; 6.95% in experiment [17]; 1.45% in [18]. In addition, the inhibition in experiment [19] stood at 3.93%; in [20] it was 1.55%.

For the molecule `O=C(O[C@H]1CN[C@H](C#Cc2cc3ncnc(Nc4ccc5c(ccn5Cc5cc(F)ccc5F)c4)c3s2)C1)N1CCOCC1`, the inhibition in [1] was 4.15%; in experiment [2] it was 4.33%; in experiment [3] it was 6.23%; in experiment [4], 2.03%; in experiment [5], 1.87%; in experiment [6], 1.34%. Further, the inhibition was 3.33% in experiment [7]; 7.21% in experiment [8]; 10.8% in [9]; 2.87% in [10]; 4.92% in experiment [11]; 6.05% in experiment [12]. Also, the inhibition is 12.3% in experiment [13]; 2.95% in [14]; 3.49% in [15]; 5.88% in experiment [16]; 6.54% in experiment [17]; 7.32% in [18]. For the same molecule, the inhibition amounted to 5.97% in experiment [19] and 2.48% in experiment [20].

In the case of `FC(F)(F)CNc1nccc(-c2cnn3ncccc23)n1`, the inhibition in [1] amounted to 0.86%; in [2], 3.13%; in [3], 3.07%; in [4], 2.86%; in [5], 1.59%; in experiment [6] it was 2.37%. Moreover, the inhibition in experiment [7] was -0.52%; in [8], 0.67%; in experiment [9] it was 9.54%; in [10], 2.13%; in [11] it was -2.34%; in experiment [12], 0.78%. The inhibition in [13] was determined as 10.1%; in experiment [15], 4.9%; in [16], 1.52%; in experiment [17], 4.54%; in [18] it was 0.59%; in [19] it was 2.85%. Moreover, the inhibition in experiment [20] worked out at 2.11%.

On to `COC(=O)Nc1nc2cc(Oc3ccc(NC(=O)Nc4ccccc4)cc3)ccc2[nH]1`, for which the inhibition in experiment [1] was 4.01%; in [2] it was 3.96%; in experiment [3], 8.66%; in experiment [4], 2.63%; in [5] it was 6.73%; in experiment [6], 1.34%. Also, the inhibition in experiment [7] was found to be 2.99%; in experiment [8], 2.87%; in experiment [9], 18.7%; in experiment [10], 3.96%; in experiment [11] it was 2.88%; in experiment [12], 38.5%. Besides, the inhibition in [13] is 66.6%; in [14], 0.57%; in [15], 5.23%; in experiment [16] it was 53%; in experiment [17], 93.9%; in [18], 62.7%. Also, the values for the inhibition in [19] and in experiment [20] were 84.8% and 7.12%, respectively.

On to `COc1cccc(Nc2nccc(-c3cnn4ncccc34)n2)c1`, for which the inhibition in experiment [1] worked out at 18.2%; in [2] it was 5.3%; in experiment [3], 16.9%; in experiment [4], 3.27%; in experiment [5] it was 11.3%; in experiment [6], 1.29%. Besides, the inhibition in experiment [7] was 12.1%; in [8] it was 3.9%; in experiment [9], 12.1%; in experiment [10], 2.83%; in [11] it was 25.3%; in experiment [12], 14.3%. For the same molecule, the inhibition in experiment [13] amounted to 49.3%; in experiment [14] it was 6.1%; in experiment [15], 47.1%; in [16] it was 12.6%; in experiment [17], 80.7%; in [18] it was 26.4%. In addition, the inhibition was 64.1% in experiment [19] and 23.9% in experiment [20].

For the molecule `Fc1ccc(Nc2nccc(-c3c(-c4ccc(C(F)(F)F)cc4)nn4ncccc34)n2)cc1F`, the inhibition in [1] worked out at 3.06%; in [2], 2.77%; in experiment [3], 2.13%; in experiment [4], 1.22%; in experiment [5] it was 0.38%; in experiment [6], 3.18%. Besides, the inhibition in experiment [7] is 2.81%; in experiment [8], 4.74%; in experiment [9], 4.74%; in experiment [10], 2.34%; in experiment [11], 2.81%; in experiment [12], 8.86%. For the same molecule, the inhibition in experiment [13] came to 7.72%; in experiment [15] it was 4.26%; in experiment [16] it was 4.35%; in [17], 6.66%; in experiment [18], 3.46%; in [19], 2.39%. In addition, the inhibition in experiment [20] stood at 2.15%.

In the case of `CNC(=O)c1cncc(/C=C/c2ccccc2C)c1`, the inhibition in [1] is 2.98%; in experiment [2], 7.42%; in [3] it was 18.9%; in experiment [4], 3.73%; in experiment [5], 14.9%; in [6], -0.15%. Also, the inhibition in experiment [7] turned out to be 1.66%; in experiment [8] it was 9.7%; in experiment [9], 5.5%; in [10] it was 3.91%; in experiment [11], 3.97%; in experiment [12] it was 11.8%. Moreover, the inhibition came to 17.8% in experiment [13]; 3.85% in experiment [14]; 5.79% in [15]; 4.91% in [16]; 5.69% in [17]; 4.75% in experiment [18]. The inhibition in experiment [19] was 17%; in experiment [20], 6.6%.
